Publication PMC4552634, “A New Set of Chemical Starting Points with Plasmodium falciparum Transmission-Blocking Potential for Antimalarial Drug Discovery” (PLoS ONE, 2015)
Out of some 13,000 compounds screened, about 3,200 (25%) showed an effect of 50% or more. The list shows a part of the results.

The compounds below were run on P. falciparum stage V gametocytes. Conditions: 48 h, 5 µM; inhibitor.
Design: BacTiter-Glo ATP luminescence viability of purified stage V gametocytes in 384-well plates, per cent inhibition versus DMSO

Row | SMILES | % Inhibition [%]
1 | c1ccc2c(NCCc3c[nH]cn3)c3ccccc3nc2c1 [TCMDC-124424] | 5.484
2 | O=S(=O)(NC1CCCCN(Cc2ccccc2O)C1)c1ccc(C(F)(F)F)cc1 (stereo not drawn) [TCMDC-141803] | -6.826
3 | O=C(NC1CC1)c1ccc(N2CCC(COc3cccc(F)c3)CC2)nc1 [TCMDC-134029] | 11.49
4 | Cl.c1ccc2c(Nc3ccc(OCCOCCOc4ccc(Nc5c6ccccc6nc6ccccc56)cc4)cc3)c3ccccc3nc2c1 [TCMDC-137355] | 108.9
5 | CCN1CC=C(c2c[nH]c3ccccc23)CC1 [TCMDC-124447] | -15.41
6 | c1cc(CN2CCCCC2)cc(-c2ccc(-c3nc4ccccc4[nH]3)cc2)c1 [TCMDC-133890] | -8.246
7 | FC(F)(F)c1cccc(Nc2nc(-n3ccnc3)nc(-n3ccnc3)n2)c1 [TCMDC-123871] | 5.028
8 | CC(C)CN1CCN(c2nc(C#N)c3c(c2C(=S)NC2CCCCC2)CC(C)(C)OC3)CC1 [TCMDC-124173] | 83.9
9 | O=C(CSc1nn(-c2ccccc2)c(=S)s1)c1c[nH]c2ccccc12 [TCMDC-124894] | 95.1
10 | CNc1ccc(CNCc2cccc(-c3ccc(-c4nc5ccccc5[nH]4)cc3)c2)cc1.O=C(O)C(F)(F)F [TCMDC-132986] | 13.98
11 | CN(C)CCC1CCN(CCS(=O)(=O)c2cccc(Nc3ccc(-c4ccsc4)cn3)c2)CC1 [TCMDC-134377] | 15.01
12 | C=CCOC(=O)N1CCC(CNCc2cccc(-c3cccc(-c4nc5cc(F)ccc5[nH]4)c3)c2)C1.O=C(O)C(F)(F)F (stereo not drawn) [TCMDC-133045] | -22.96
13 | Cc1ccccc1N1CCN(c2ccc(C(=O)Nc3ccccc3)cn2)CC1 [TCMDC-134582] | 6.226
14 | O=C(NC1CCN(Cc2ccccc2)CC1)c1ccc(-c2nc3cc4ccccc4cc3[nH]2)s1 [TCMDC-140122] | 18.76
15 | Cc1[nH]c2ccc(NS(C)(=O)=O)cc2c1C1CCN(CCC2CCN(C(=O)/C=C/c3ccc(Cl)c(Cl)c3)CC2)CC1 [TCMDC-140126] | -29.87
16 | O=C(/C=C/c1cccc(C(F)(F)F)c1)NCCCCCN1CCN(C(=O)Nc2ccc(Cl)c(Cl)c2)CC1 [TCMDC-135794] | -9.962
17 | Cn1cccc1C(=O)C(=O)Nc1ccc(-c2ccc(-c3nc4ccc(F)cc4[nH]3)cc2)cc1 [TCMDC-136780] | -3.552
18 | Cc1cc2nc(-c3cccc(C(=O)NC4CCN(Cc5ccccc5)CC4)c3)[nH]c2cc1C [TCMDC-140424] | 75.94
19 | CNC(=O)c1cnc(Nc2ccc(N3CCN(C)CC3)cc2)nc1Nc1cccc(OC(C)C)c1 [TCMDC-141384] | -23.05
20 | CCc1cc2c3c(N)nc(N)nc3ccc2n1C(C)(C)C [TCMDC-137306] | 29.54
21 | FC(F)(F)c1ccc2nc(-c3cccc(-c4cccc(CN5CCN(c6ccncc6)CC5)c4)c3)[nH]c2c1 [TCMDC-132911] | -29.28
22 | Cc1cccc(C(=O)Nc2ccnc(N3CCC(N(C)Cc4ccc(C#N)cc4)CC3)c2)c1 [TCMDC-134977] | 5.364
23 | CCN(CCCN1CCCCC1)c1cc(C)nc(Nc2ccc(C)cc2C)n1 [TCMDC-132445] | 14.07
24 | Fc1cc(Cl)ccc1Nc1ccnc2cc(-c3ccc(CN4CCOCC4)o3)ccc12 [TCMDC-138393] | 99.43

Row | SMILES | % Inhibition [%]
25 | Nn1c(=O)oc2ccc(Cl)cc2c1=O [TCMDC-125519] | 8.283
26 | COc1ccc(-c2ccc(CNC(=O)c3ccc(Cl)cc3)c(F)c2)cc1CN1CCCN(C)CC1 [TCMDC-133369] | -6.152
27 | COc1cc2nc(N3CCC(CNC(=O)c4ccc(-c5ccc(-c6noc(C)n6)cc5)cc4)CC3)nc(N)c2cc1OC [TCMDC-138754] | 115
28 | O=C(Nc1ccccc1)N(Cc1ccccc1-c1cccc(CNCCc2ccccc2)c1)C1CCN(Cc2ccccc2)CC1 [TCMDC-140580] | 102.3
29 | O=C(Nc1ccc(Cl)cc1)c1ccc(S(=O)(=O)NCC2CCN(CC3CCCCC3)CC2)cc1 [TCMDC-132808] | 84.19
30 | CCCCCCc1cnc2nc(N)nc(N)c2c1C [TCMDC-138065] | 8.256
31 | Cn1c(/C=C/C(=O)NC2CCC(CCN3CCc4ccc(C#N)cc4CC3)CC2)cc2ccccc21 (stereo not shown) [TCMDC-139683] | -68.7
32 | NC12CC3CC(CC(C3)C1)C2 [TCMDC-125869] | 6.577
33 | Cc1cc(C(=O)CN2C(=O)NC(C)(c3cccc4ccccc34)C2=O)c(C)n1Cc1ccco1 (stereo not shown) [TCMDC-125264] | 12.34
34 | COCCOc1ccc(Nc2nccc(-c3c(-c4cccc(NC(=O)c5c(F)cccc5F)c4)nn4ccccc34)n2)cc1F [TCMDC-135995] | 27.09
35 | O=C(NCCCCN1CCC(c2ccc3ccccc3c2O)CC1)c1ccc(NC(=O)c2ccc(Cl)cc2)cc1 [TCMDC-138654] | 82.05
36 | c1ccc2c(C3CCN(CCCCOc4ccc5c(c4)CCN(CC4CC4)CC5)CC3)c[nH]c2c1 [TCMDC-136244] | 103.6
37 | CCOC(=O)N1CCN(CCCNc2c3ccc(Cl)cc3nc3ccc(OC)cc23)CC1 [TCMDC-137480] | 40.55
38 | CN1CCC(NCc2cccc(-c3ccc(S(=O)(=O)NCCc4ccccn4)cc3)c2)CC1 [TCMDC-132214] | 81.33
39 | COc1cc(C)ccc1S(=O)(=O)N1CCCCC(c2ccc(C(F)(F)F)cc2)=N1 [TCMDC-134533] | 19.73
40 | O=C(Nc1cccc(-c2nn3ncccc3c2-c2ccnc(Nc3cccc(C(F)(F)F)c3)n2)c1)c1c(F)cccc1F [TCMDC-135549] | -33.07
41 | CC(=O)Nc1nc(C(=O)Nc2ccc(-c3ccc(-c4nc5ccccc5[nH]4)cc3)cc2)cs1 [TCMDC-137128] | -5.634
42 | CCc1cc([C@H]2O[C@@H](n3cnc4c(NCC(c5ccccc5)c5ccccc5)nc(NCCNc5ccccn5)nc43)[C@H](O)[C@@H]2O)on1 [TCMDC-138085] | 3.442
43 | Cc1[nH]nc2ccc(-c3cc(OC[C@@H](N)Cc4ccccc4)cnc3-c3ccccc3OCc3cccc(F)c3)cc12 [TCMDC-136224] | -9.479
44 | Nc1ncc(-c2ccccc2)cc1-c1cccc2ncccc12 [TCMDC-133415] | 19.97
45 | Cc1cccc2[nH]c(-c3ccc(-c4cccc(NC(=O)C(C)CN5CCN(C)CC5)c4)cc3)nc12 (stereo not shown) [TCMDC-137144] | 36.55
46 | CCCCCC(C)N=C(Nc1ccc(C#N)cc1O)Nc1cccc(Cl)c1Cl (stereo not shown) [TCMDC-140222] | -21.37
47 | COc1nc2c(CCN3CCC(NCc4ccc5c(c4)NC(=O)CO5)CC3)c(Cl)cnc2cc1F [TCMDC-135767] | 23.61
48 | CN(C)CCNc1ncnc2c1[nH]c1ccc(Cl)cc12 [TCMDC-124582] | 1.888

Row | SMILES | % Inhibition [%]
49 | Cc1ccc(-c2nnc(Nc3ccc(OCC(N)=O)cc3)c3ccccc23)cc1S(=O)(=O)NCC1CCCO1 (stereo not shown) [TCMDC-125617] | -6.517
50 | CC(C)(CNC(=O)[C@H]1CCCN1)c1nc(-c2ccc(Cl)c(O)c2)c(-c2ccncc2)[nH]1 [TCMDC-141060] | -63.79
51 | CN1CCN(CC(=O)Nc2ccc(-c3ccc(-c4nc5ccc(C(F)(F)F)cc5[nH]4)cc3)cc2)CC1 [TCMDC-136985] | -42.42
52 | CCC(C)c1ccc(NC(=O)Nc2ccc(Cn3ncc(N4CCCNCC4)c(Cl)c3=O)cc2)cc1 (stereo not shown) [TCMDC-133313] | -21.93
53 | O=C(Nc1ccc(-c2nc3ccccc3[nH]2)cc1)c1cnc(Cl)c(Cl)c1 [TCMDC-125109] | -47.86
54 | CN(C)CCC(O)C=C(c1ccc(Cl)cc1)c1ccc(Cl)cc1 (stereo not shown) [TCMDC-132094] | 12.81
55 | Cc1[nH]c(C)c(-c2ccc(-c3cccc(C(F)(F)F)c3)nc2)c(=O)c1Br [TCMDC-135911] | 22.21
56 | CN1CCN(c2cc3c(cc2Br)CCN3C(=O)Nc2ccc(-c3cnc4ccccc4c3)cc2)CC1 [TCMDC-139280] | 14.3
57 | c1cc(CN2CCC(CCN3CCCCC3)CC2)cc(-c2cccc(-c3nc4ccccc4[nH]3)c2)c1 [TCMDC-133920] | 106.4
58 | CC(=O)N(C)C1CCN(Cc2cccc(-c3ccc(-c4nc5ccc(C(F)(F)F)cc5[nH]4)cc3)c2)C1 (stereo not shown) [TCMDC-133884] | -40.19
59 | CN(C)Cc1cccc(-c2cnc(N)c(-c3nc4ccc(S(C)(=O)=O)cc4[nH]3)c2)c1 [TCMDC-133721] | 43.08
60 | COc1ccc2nccc(C(=O)NC3CCC(CCN4CCc5cc(C#N)ccc5C4)CC3)c2c1 (stereo not shown) [TCMDC-139240] | 4.839
61 | CCOC(=O)c1c(CN2CCCC2)n(-c2ccccc2)c2cc(Br)c(O)cc12 [TCMDC-124122] | -23.97
62 | Cc1cccc(C)c1NC1=NC(=S)N(c2cccc(Cl)c2)C12CCC(C(C)(C)C)CC2 (stereo not shown) [TCMDC-124101] | -11.15
63 | CC1=C(C(=O)Nc2ccccc2)C(c2ccc([N+](=O)[O-])cc2)n2ncc(C(=O)Nc3ccccc3)c2N1 (stereo not shown) [TCMDC-125283] | 50.23
64 | CC(=O)Nc1nc(C(=O)Nc2cccc(-c3ccc(-c4nc5ccccc5[nH]4)cc3)c2)cs1 [TCMDC-137127] | 61.93
65 | CN(C)CCOc1cccc(-c2cnc(N)c(-c3nc4ccc(S(C)(=O)=O)cc4[nH]3)c2)c1 [TCMDC-133722] | 17.79
66 | COc1ccc(CCNC(C)Cc2ccc(C(=O)Nc3ccc(CC(C)NCCc4cccc(Cl)c4)cc3)cc2)cc1 (stereo not shown) [TCMDC-139750] | 113.2
67 | Fc1ccc2nc(-c3cccc(-c4ccc(CN5CCCCC5)cc4)c3)[nH]c2c1 [TCMDC-133887] | 2.75
68 | CCc1c(C)nc(-n2nc(C)cc2NC(=O)c2ccc(OC)cc2OC)[nH]c1=O [TCMDC-124937] | 1.355
69 | CC[C@H](C)CNC(=O)c1ccnc(-c2ccc(CN3CCC(N4CCCC4)CC3)cc2)c1 [TCMDC-134250] | 36.18
70 | CS(=O)(=O)Nc1cccc(-c2cnc3[nH]cc(-c4cccc(CN)c4)c3c2)c1 [TCMDC-136219] | 26.05
